# Source: PubChem BioAssay (NCATS)
# Several values for one entry are separate records, joined by “and”; a condition that tells them apart may be missing. Equal values may be shown once. Inconclusive results are not listed. A call without a number means that no potency is given here. Activity calls are given as the source filed them. Unless noted, the call rests on the fitted dose curve; in most records, active means well fitted curve in the direction sought with a large enough effect; inconclusive means small, poorly fitted or top-dose-only effect, or another doubt; inactive means no such curve, though single readings can be large; an effect the other way counts as inactive or inconclusive.
# Tests used:
# [1] = molecular target: Cytochrome P450 2D6 (Homo sapiens) (UniProt P10635); assay: Cytochrome P450 family 2 subfamily D member 6 (CYP2D6) small molecule antagonists: luciferase biochemical (cell-free) qHTS assay (AID 1645840; active means well fitted curve in the direction sought with a large enough effect in the repeat runs; an effect the other way counts as inactive or inconclusive; further: nearly all actives have a fitted effect of over 55% in size)
# Sequence of Cytochrome P450 2D6 (Homo sapiens) (P10635 whole entry, looked up): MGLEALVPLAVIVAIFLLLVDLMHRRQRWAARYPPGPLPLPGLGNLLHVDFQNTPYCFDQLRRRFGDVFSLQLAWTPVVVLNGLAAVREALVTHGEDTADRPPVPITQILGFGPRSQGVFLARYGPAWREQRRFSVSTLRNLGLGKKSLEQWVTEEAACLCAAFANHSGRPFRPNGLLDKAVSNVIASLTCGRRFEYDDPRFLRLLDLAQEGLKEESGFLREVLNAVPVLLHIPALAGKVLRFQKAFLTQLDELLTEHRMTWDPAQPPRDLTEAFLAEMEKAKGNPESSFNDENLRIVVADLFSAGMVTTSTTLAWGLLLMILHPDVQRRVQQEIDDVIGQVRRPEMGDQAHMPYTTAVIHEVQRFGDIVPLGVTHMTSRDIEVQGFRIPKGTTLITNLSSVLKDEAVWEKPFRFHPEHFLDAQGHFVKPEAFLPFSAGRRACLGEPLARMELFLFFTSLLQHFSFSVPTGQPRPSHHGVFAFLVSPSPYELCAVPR
# Method in brief: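 P450-Glo CYP2D6 system: proluciferin substrate converted by enzyme to luciferin, read by luminescence proportional to activity. Enzyme-substrate mix with compound 10 min at room temperature, then NADPH regeneration 1 h before detection reagent.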
# [2] = molecular target: Cytochrome P450 2C9 (Homo sapiens) (UniProt P11712); assay: Cytochrome P450 family 2 subfamily C member 9 (CYP2C9) small molecule antagonists: luciferase biochemical (cell-free) qHTS assay (AID 1645842; active means well fitted curve in the direction sought with a large enough effect in the repeat runs; an effect the other way counts as inactive or inconclusive; further: nearly all actives have a fitted effect of over 55% in size)
# Sequence of Cytochrome P450 2C9 (Homo sapiens) (P11712 whole entry, looked up): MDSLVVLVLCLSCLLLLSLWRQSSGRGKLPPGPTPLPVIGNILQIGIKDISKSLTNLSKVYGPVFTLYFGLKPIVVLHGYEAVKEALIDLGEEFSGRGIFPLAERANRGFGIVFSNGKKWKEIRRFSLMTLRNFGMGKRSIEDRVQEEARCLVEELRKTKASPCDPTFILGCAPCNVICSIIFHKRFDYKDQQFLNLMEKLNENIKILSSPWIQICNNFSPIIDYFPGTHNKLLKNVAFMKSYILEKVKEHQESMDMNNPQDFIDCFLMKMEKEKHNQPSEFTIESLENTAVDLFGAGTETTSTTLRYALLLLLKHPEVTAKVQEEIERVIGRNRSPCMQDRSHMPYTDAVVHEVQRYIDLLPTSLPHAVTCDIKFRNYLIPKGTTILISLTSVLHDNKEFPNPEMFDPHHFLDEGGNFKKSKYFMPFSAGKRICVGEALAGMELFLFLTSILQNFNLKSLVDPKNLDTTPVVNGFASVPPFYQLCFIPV
# Method in brief: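 P450-Glo CYP2C9 system: proluciferin substrate with enzyme in mix containing 0.4% BSA, 10 min at room temperature, then NADPH regeneration solution added and incubated 1 h at 37C. Detection reagent stopped reaction; luminescence read after 20 min as RLU.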
# [3] = Primary qHTS for inhibitors of nuclear receptor binding SET domain protein 2 (NSD2) in an isogenic RCH-ACV NSD2 p.E1099K mutant (9B) (AID 1645876); further: nearly all actives have a fitted effect of over 70% in size
# [4] = Primary qHTS for inhibitors of nuclear receptor binding SET domain protein 2 (NSD2) in an RCH-ACV wild type WT cells (2C) (AID 1645877); further: nearly all actives have a fitted effect of over 70% in size
# Potency means the concentration at half of the fitted maximal effect.
SMILES,Potency [1],Potency [2],Potency [3],Potency [4]
CN(C)C/C=C/C(=O)Nc1ccc(C(=O)Nc2cccc(Nc3ncc(Cl)c(-c4c[nH]c5ccccc45)n3)c2)cc1,inactive,7.56 µM (active),18.3 nM (active) and 52.5 nM (active),18.3 nM (active) and 46.8 nM (active)
Cc1onc(-c2ccccc2)c1C(=O)N[C@@H]1C(=O)N2[C@@H]1SC(C)(C)[C@@H]2C(=O)O,inactive,inactive,inactive,inactive
CNC(=O)c1ccc(Nc2ncc(C(F)(F)F)c(NCc3nccnc3N(C)S(C)(=O)=O)n2)cc1,inactive,3.79 µM (active),2.58 µM (active) and 1.66 µM (active),2.05 µM (active) and 1.86 µM (active)
CCCCNC(=O)[C@@H]1Cc2ccccc2N1C(=O)[C@@H](N)CC,inactive,inactive,inactive,inactive
CON(C)C(=O)N1N=C(c2cc(F)ccc2F)S[C@@]1(CCCN)c1ccccc1,19 µM (active),3.01 µM (active),9.2 nM (active) and 14.8 nM (active),6.5 nM (active) and 13.2 nM (active)
NC(Cc1c[nH]c2ccccc12)C(=O)NC(CCC(=O)O)C(=O)O (stereo unspecified),inactive,inactive,inactive,inactive
CC(C)Nc1cc(-c2c[nH]c(C(=O)N[C@H](CO)c3cccc(Cl)c3)c2)c(Cl)cn1,19 µM (active),4.77 µM (active),20.5 µM (active) and 2.95 µM (active),8.17 µM (active) and 2.95 µM (active)
CO[C@@H](Cc1ccc(OCCc2nc(-c3ccccc3)oc2C)c2ccsc12)C(=O)O,inactive,26.8 µM (active),inactive,inactive
COc1cccc(-c2ccc([C@@H](Oc3cc(-c4ccc(C[C@H](N)C(=O)O)cc4)nc(N)n3)C(F)(F)F)cc2)c1,inactive,6.74 µM (active),inactive,inactive
Cc1cc(C)c(S(=O)(=O)N(Cc2ccc(-c3cccc(S(C)(=O)=O)c3)cc2)Cc2ccc(C(F)(F)F)o2)c(C)c1,inactive,0.268 µM (active),inactive,inactive
CCn1nnnc1NCc1ccc(C(C)C)cc1,inactive,7.56 µM (active),inactive,inactive
CCc1cc2c(=O)c(-c3nc4ccccc4s3)coc2c(CN2CCCCC2)c1O,inactive,0.12 µM (active),inactive,inactive
CCNC(=O)[C@H]1O[C@H](n2cnc3c(NCC(c4ccccc4)c4ccccc4)nc(C(=O)NCCNC(=O)NC4CCN(c5ccccn5)CC4)nc32)[C@H](O)[C@@H]1O,23.9 µM (active),3.79 µM (active),inactive,inactive
O=C1NC(=Nc2ccccc2F)S/C1=C\c1ccc(C(=O)O)cc1,inactive,10.7 µM (active),inactive,inactive
Cc1nc2c(-c3cnc(N)nc3)nc(N3CCOCC3)nc2n1C(C)C,inactive,12 µM (active),72.8 nM (active) and 132 nM (active),72.8 nM (active) and 132 nM (active)
Cc1cc(C)cc(NC(=O)Cc2ccc(OC(C)(C)C(=O)O)cc2)c1,inactive,inactive,inactive,inactive
CN1Cc2c(N)cccc2C(c2ccccc2)C1 (stereo unspecified),7.76 µM (active),inactive,inactive,inactive
CC1(C)C(=O)C(C)(C)c2cc(C(=O)Nc3ccc(C(=O)O)cc3)ccc21,inactive,inactive,inactive,inactive
Nc1ncnc2c1ncn2[C@H]1CCCO1,inactive,inactive,inactive,inactive
OC[C@H]1O[C@@H](n2cnc3c2NC=NC[C@H]3O)C[C@@H]1O,inactive,inactive,inactive,inactive
CCC(=O)N[C@@H]1Cc2ccccc2[C@H](c2ccccc2)C1,9.52 µM (active),3.01 µM (active),inactive,inactive
CC1(C)OC(=O)C(OCC2CC2)=C1c1ccc(S(C)(=O)=O)cc1,inactive,13.5 µM (active),inactive,inactive
CNC(=O)O[C@H]1COc2ccc(N3CCN(C4COC4)CC3)cc2[C@@H]1NC(=O)c1ccc(F)cc1,inactive,inactive,inactive,inactive
C=C1CC[C@@H]2[C@](C)(CO)[C@H](O)CC[C@@]2(C)[C@@H]1C/C=C1/C(=O)OC[C@H]1O,inactive,inactive,8.33 µM (active),7.42 µM (active)
